Screening results as filed in PubChem.
PKD1 inh = PKD1 (human) kinase inhibition | Q15139 | PKD1 kinase fluorescence polarization assay | inhibition, % (test concentration not listed) | 200,000 compounds, 0.056% hits | AID 797; in the data active means inhibition above about 50%
WT yeast gro inh = growth inhibition of WT yeast, mitochondrial fusion screen | mitochondrial fusion phenotypic screen, WT strain | inhibition, % at 10 µM | 190,000 compounds, 2.1% hits | AID 1362; in the data active means inhibition above about 58%; tested in S. cerevisiae
DTT redox prof = compounds producing H2O2 with reducing agent – biochemical, NIH compound library profiling, artefact control for MLSCN library redox annotation, primary screen; DTT-dependent redox cycling H2O2, phenol red/HRP absorbance; 100% = 100 µM peroxide control, 0% = buffer; activation, % at 10 µM; 200,000 compounds, 0.03% hits; AID 878;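 active means activation of at least 50% relative to the plate's high and low controls in the primary single-dose screen; inactive means activation below 50%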;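 further: compound incubated with DTT at 0.8 mM final as the reducing agent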
PERK inhibitor = human PERK inhibition, primary cell-based screen; CHO PERK-DD fusion, SEAP luminescence translation reporter; Q9NZJ5; inhibition, % at 5.6 µM; 220,000 compounds, 0.17% hits;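 active means inhibition above the mean inhibition of all tested compounds plus 3 SD, set separately per screening campaign, cut at about 2.9% in these data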;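 further: PERK kinase domain activated by AP20187 dimerizer at 100 nM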
Target sequence (Q9NZJ5 whole entry, looked up, the tested form may be a part): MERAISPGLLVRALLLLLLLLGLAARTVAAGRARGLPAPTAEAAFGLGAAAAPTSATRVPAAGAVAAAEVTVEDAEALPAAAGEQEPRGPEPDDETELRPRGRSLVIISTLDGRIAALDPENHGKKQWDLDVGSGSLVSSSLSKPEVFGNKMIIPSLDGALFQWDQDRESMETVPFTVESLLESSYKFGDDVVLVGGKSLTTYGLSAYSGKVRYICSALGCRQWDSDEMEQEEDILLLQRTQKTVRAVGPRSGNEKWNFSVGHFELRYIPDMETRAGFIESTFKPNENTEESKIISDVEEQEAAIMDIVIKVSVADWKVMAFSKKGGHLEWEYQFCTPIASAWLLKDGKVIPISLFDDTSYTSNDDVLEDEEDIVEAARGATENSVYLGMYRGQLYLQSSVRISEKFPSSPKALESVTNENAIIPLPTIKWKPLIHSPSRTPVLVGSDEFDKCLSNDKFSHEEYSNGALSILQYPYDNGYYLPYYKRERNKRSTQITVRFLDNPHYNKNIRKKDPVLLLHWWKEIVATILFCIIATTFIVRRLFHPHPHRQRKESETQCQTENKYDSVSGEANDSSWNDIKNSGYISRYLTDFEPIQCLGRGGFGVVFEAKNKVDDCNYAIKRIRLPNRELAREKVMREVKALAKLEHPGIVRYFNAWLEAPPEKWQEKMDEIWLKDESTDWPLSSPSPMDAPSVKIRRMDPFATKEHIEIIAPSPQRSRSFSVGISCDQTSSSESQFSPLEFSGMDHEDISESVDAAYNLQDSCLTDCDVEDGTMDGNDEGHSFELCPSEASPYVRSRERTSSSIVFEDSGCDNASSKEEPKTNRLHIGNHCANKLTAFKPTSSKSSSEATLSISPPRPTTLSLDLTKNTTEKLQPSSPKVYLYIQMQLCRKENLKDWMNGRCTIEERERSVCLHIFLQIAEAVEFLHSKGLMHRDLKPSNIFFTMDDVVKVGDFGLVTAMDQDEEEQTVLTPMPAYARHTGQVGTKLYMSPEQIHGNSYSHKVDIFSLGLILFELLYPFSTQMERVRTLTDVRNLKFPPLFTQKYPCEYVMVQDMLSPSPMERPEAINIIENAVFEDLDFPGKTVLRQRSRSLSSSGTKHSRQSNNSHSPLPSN
TNF death inh = inhibitors of TNF-alpha induced necroptosis in Jurkat FADD-/- cells; AID 463075; activation (protection from cell death), % at 10 µM; Jurkat FADD-/- TNF necroptosis rescue, ATP luminescence, 24 h; 0 = TNF only, 100 = no-TNF cells; 220,000 compounds, 0.068% hits;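 active means activation, meaning protection from cell death, of at least 50% relative to plate controls; inactive means activation below 50%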;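 further: necroptosis triggered by 40 ng/mL TNF-alpha added together with compound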
zVAD death inh = L929 zVAD cell death inhibition; L929 zVAD necroptosis rescue, ATP luminescence, 24 h; with zVAD 60 µM; viability rescue, % at 10 µM; 220,000 compounds, 0.38% hits;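 active means activation, scaled between plate controls, above about 75%, limit read from the data; inactive means activation under that limit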
A number is an active result; . = inactive; / = not tested or not shown; ! = repeats disagree. Rows were chosen to be rich in hits. Some 2.4% of all compounds tested hit in one or more screens of this group.

SMILES | PKD1 inh | WT yeast gro inh | DTT redox prof | PERK inhibitor | TNF death inh | zVAD death inh
O=C(CN1C(=O)/C(=C/c2cccc(Br)c2)SC1=S)N1CCCC1 | . | . | . | . | . | .
COc1cccc(-c2nc(-c3ccc(NC(=O)c4cccs4)cc3)no2)c1 | . | 58 | . | . | . | .
COC(=O)COc1ccc(C)cc1-n1nc2ccccc2n1 | . | 73.6 | . | . | . | .
CC(=O)Nc1ccccc1OCc1cnc(Cl)s1 | . | . | . | . | . | .
CN(c1ccccc1)S(=O)(=O)c1ccc(C(=O)Nc2nccs2)cc1 | . | . | . | . | . | .
COc1ccc(Nc2ncnc3scc(-c4ccc(OC)cc4)c23)cc1 | . | 72 | . | . | . | .
CC(C)c1ccc(S(=O)(=O)/N=C2/C=CC(=O)c3ccccc32)cc1 | . | 68 | . | . | . | .
N#Cc1cccc(C#N)c1Oc1ccc(S(=O)(=O)Nc2ccc(Cl)cc2)cc1 | / | / | / | . | . | .
O=C(O)c1ccc(COc2ccc3ccccc3c2/C=C2/NC(=O)N(c3ccccc3)C2=O)cc1 | . | . | . | . | . | .
CNC(=O)c1nnsc1S(=O)(=O)c1ccc(Cl)cc1 | . | 69 | . | . | . | .
CCOc1ccc(-c2nc[nH]c2[N+](=O)[O-])cc1 | . | . | . | . | . | .
Cc1cc(C)nc(NC(=O)c2ccc(COc3ccccc3Cl)cc2)c1 | . | 65.2 | . | . | . | .
CCOC(=O)C1(CCc2ccccc2)CCN(C(=O)CCn2cncn2)CC1 | . | . | . | . | . | .
Cc1cccc(N/N=C(\C=N\N)C(=O)c2ccc(Br)cc2)c1 | . | 77 | . | . | . | .
O=C(c1ccc(F)cc1)N1CCN(c2cc(=O)[nH]nc2-c2ccccc2)CC1 | . | . | . | . | . | .
CC(=O)c1ccc(Nc2ccc(-c3ccccc3F)nn2)cc1 | . | . | . | . | . | .
O=C(NC(=S)N1CCN(Cc2ccc3c(c2)OCO3)CC1)c1cccc(Br)c1 | . | 60 | . | . | . | .
C=CCOC(=O)C1=C(C)NC(SCC(=O)Nc2nccs2)=C(C#N)C1c1ccc(Cl)cc1 (stereo not drawn) | . | . | . | . | . | .
COc1cccc(NC(=O)c2cc(-c3cccnc3)nc3c(Cl)cccc23)c1 | . | . | . | . | . | 84
COc1ccc(Cl)cc1NC(=S)Nc1cccc(C)c1 | . | . | . | . | . | .
CCOC(=O)c1cc2c(ccn2C)n1Cc1ccccc1Cl | . | 69 | . | . | . | .
O=C(c1ccc(COc2ccc(Cl)cc2)o1)N1CCN(Cc2ccc3c(c2)OCO3)CC1 | . | 76 | . | . | . | .
Cc1cc(OCC(=O)Nc2ccncc2)cc(C)c1Br | . | 73.7 | . | . | . | .
S=C(Nc1ccccc1Oc1ccccc1)NC1CCCC1 | . | 68 | . | . | . | .
COc1ccc(-c2csc(NC(=O)CSc3nc(C)cs3)n2)cc1 | . | . | . | 3.6 | . | .
SMILES | PKD1 inh | WT yeast gro inh | DTT redox prof | PERK inhibitor | TNF death inh | zVAD death inh
CC(Cl)C(=O)NNC(=O)CNS(=O)(=O)c1ccccc1 (stereo not drawn) | . | . | . | . | . | .
CCOC(=O)C(=NC(C)CC)NNc1cccc(C(F)(F)F)c1 (stereo not drawn) | . | . | . | . | . | .
O=C(COc1ccc([N+](=O)[O-])cc1)NNC(=S)NC(=O)c1ccc(Br)cc1 | . | 70 | . | . | . | .
CC1Cc2ccccc2N1c1nc(C2CC2)nc2c1nnn2Cc1ccccc1 (stereo not drawn) | . | . | . | . | . | .
CSc1ccc(-c2nc(O)c3cnccn23)cc1 | . | . | . | . | . | .
CCOc1ccccc1C(=O)N1CCN(c2cccc(Cl)c2)CC1 | . | . | . | . | . | .
O=[N+]([O-])c1c(C(Cl)Cl)nn(-c2ccc(Cl)cc2)c1N1CCCCC1 | . | 75 | . | . | . | /
Cc1[nH]c2ccccc2c1SCC(=O)N1CCCCCC1 | . | . | . | . | . | .
CC(C)CC(NC(N)=O)C(=O)NCCc1ccc(Cl)cc1 (stereo not drawn) | . | . | . | . | . | .
Cc1oc(-c2cccc3ccccc23)nc1CN1CCN(c2ncnc3ccccc23)CC1 | . | 63 | . | . | . | .
